Only some compounds are listed: those with a hit (about 2.8% of all), similar ones and a draw of the others.
HTT cytoprotect: protects HTT-Q103 PC12 cells, measured by ATP. PC12 HTT-Q103 induced, cytoprotection, ATP luminescence, 40 h. AID 1471. 230,000 tested, 0.14% active. Potency, µM (series often up to 56.4 µM), inactives show cytoprotection (ATP increase), actives largely listed as activators; note: % of control where 0% means no effect; nearly all actives have a fitted effect of over 45% in size
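Huntington model: PC12 line, ecdysone-inducible HTTQ103 exon1–GFP, tebufenozide 100 nM. Test articles in a dose series. Endpoint luminescence from cellular ATP.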
TGFb SMAD3 inh: inhibitors of TGF-b signaling; HepG2 CAGA-GFP TGF-b/SMAD3 reporter, GFP fluorescence, 18 h; TGF-beta stimulated, 500 pg/mL final; Potency, µM (highest dose often 46.1 µM), without a hit: at the top dose activity, negative = inhibition, usual class: inhibitors; 410,000 tested, 1.2% active; note: % is set by controls: 0 for no effect and ±100 for the full control effect; nearly all actives have a fitted effect of over 65% in size
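First, reporter cells (HEPG2 CAGA-GFP) rested 2 h at 37 degrees C. Next, compounds were pinned in and TGF-beta added to 500 pg/mL final. After 18 h, GFP was imaged per cell and summed per well.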
HttQ103 aggreg: inhibitors of mutant huntingtin aggregate formation in PC12 cells. Potency, µM (titrated, usually from 46.1 µM), without a hit: at the highest dose activity change, negative = inhibition, actives largely listed as inhibitors. AID 1688. PC12 HttQ103-GFP aggregates, Acumen cytometry, 40 h. 220,000 tested, 1.1% active; note: % is set by controls: 0 for no effect and ±100 for the full control effect; nearly all actives have a fitted effect of over 60% in size
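Aggregates are detected as GFP objects 1–25 µm with signal 6 STDEV over background in lysates of induced PC12 cells. These carry Huntingtin exon 1 with 103 glutamines fused to GFP under an ecdysone promoter; compounds titrated.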
ATXN2 expr inh: ATXN2 expression inhibition | HEK-293 ATXN2-luciferase reporter, luminescence, 24 h | Potency, µM (highest dose often 57 µM), inactives show at the top dose activity change, negative = inhibition, most hits filed as inhibitors | 360,000 tested, 0.72% active; note: % is set by controls: 0 for no effect and ±100 for the full control effect; nearly all actives have a fitted effect of over 55% in size
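qHTS (up to 57 uM final) was run with 24 h compound exposure of reporter cells at 37 °C. Each well was multiplexed: SteadyGlo luminescence measured ATXN2-luciferase expression after a fluorogenic Gly-Phe-AFC viability readout (25 uM final).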
ATXN viability: viability counter-screen for ATXN expression inhibitors | S2 cells (HEK-293 line with an ATXN2-luciferase reporter) viability, CellTiter-Fluor protease fluorescence, 24 h | Potency, µM (top dose mostly 56.7 µM), usual class: cytotoxic | 400,000 tested, 0.49% active | AID 651635; note: nearly all actives have a fitted effect of over 40% in size
HepG2 tox-1: kills HepG2 cells in TGF-b inhibitor counter-screen | HepG2 CAGA-GFP viability, ATP luminescence, 18 h | Potency, µM (highest dose often 46.1 µM), without a hit: at the top dose activity change, negative = cytotoxicity, actives largely listed as cytotoxic | 410,000 tested, 0.76% active
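CellTiter-Glo luminescence gave cytotoxicity after 18 hours at 37 degrees C. The cells were HepG2 CAGA-GFP in 1% FBS DMEM, stimulated with 500 pg/mL TGF-beta after compound addition. %Activity was normalised to no-cell wells (complete cell-killing) and DMSO (no toxicity), and curves were fitted and classified.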
TGFb CAGA inh: TGF-b pathway inhibition, cherry-pick retest; shares compounds with TGFb SMAD3 inh; HepG2 CAGA-GFP TGF-b reporter, GFP fluorescence, 18 h; cells stimulated with TGF-beta, 500 pg/mL; Potency, µM (titrated, usually from 46.1 µM), inactives show at the top dose activity, negative = inhibition, usual class: inhibitors; 1,600 tested, 63% active; AID 720534; note: % is set by controls: 0 for no effect and ±100 for the full control effect; nearly all actives have a fitted effect of over 65% in size
HepG2 tox-2: HepG2 cytotoxicity, TGF-b inhibitor counterscreen; Potency, µM (top dose mostly 46.1 µM), without a hit: at the top dose activity, negative = cytotoxicity, usual class: inhibitors; 1,600 tested, 27% active; HepG2 CAGA-GFP viability, ATP luminescence, 18 h; cells stimulated with TGF-beta, 500 pg/mL; shares compounds with TGFb SMAD3 inh; AID 720535; note: % is set by controls: 0 for no effect and ±100 for the full control effect; nearly all actives have a fitted effect of over 70% in size
TGFb CCL64 inh: TGF-b inhibition, CCL64 orthogonal assay; shares compounds with TGFb SMAD3 inh; AID 720536; 1,600 tested, 41% active; Potency, µM (top dose mostly 46.1 µM), inactives show top-dose activity, negative = inhibition, actives largely listed as inhibitors; CCL64 CAGA-GFP reporter, TGF-b stimulated, GFP fluorescence, 18 h; note: nearly all actives have a fitted effect of over 65% in size
COP TGFb inh: validation of TGF-b inhibitors in HepG2 COP promoter reporter. Potency, µM (doses to about 46.1 µM), without a hit: top-dose activity, negative = inhibition, usual class: inhibitors. AID 720537. shares compounds with TGFb SMAD3 inh. 1,600 tested, 3% active. HepG2 COP-GFP TGF-b reporter, GFP fluorescence, 18 h; cells stimulated by added recombinant TGF-beta; note: nearly all actives have a fitted effect of over 70% in size
* = called active by the depositor; i = inactive; u = inconclusive; x = no result given; [ ] = another dose, or the depositor's remark. Calls come from the whole dose curve; as a rule, active = well fitted curve in the direction sought with a large enough effect; inconclusive = small, poorly fitted or top-dose-only effect, or another doubt; inactive = no such curve, though single readings can be large; an effect the other way counts as inactive or inconclusive. Potency is the fitted concentration of half-maximal effect.

SMILES	HTT cytoprotect	TGFb SMAD3 inh	HttQ103 aggreg	ATXN2 expr inh	ATXN viability	HepG2 tox-1	TGFb CAGA inh	HepG2 tox-2	TGFb CCL64 inh	COP TGFb inh
O=C(Nc1ccc(N2CCOCC2)cc1)c1ccc([N+](=O)[O-])o1	x	5.62µM*	x	-6.1%	u	-61.1%	11.6µM*	23.1µM*	u	12.9%
CCOc1ccc(-n2cc(C(=O)c3cc(Cl)ccc3O)cc(C#N)c2=O)cc1	26.2%	12.6µM*	-7.2%	-27.4%	x	-22.2%	-81.2%	u	u	53.1%
COc1cc2c(cc1OC)-c1cc3cc(OC)c(OC)cc3c(=O)n1CC2	-213.0%	x	x	x	x	x	x	x	x	x
Cc1ccc(-n2nnnc2Sc2ccc(S(=O)(=O)NCCN(C)C)cc2[N+](=O)[O-])cc1	-52.3%[10 µM]	1.58µM*	22.4µM*	u	u	8.91µM*	7.31µM*	20.6µM*	5.8µM*	u
COc1ccc2c(c1)OC[C@H]1[C@H]2N2C(=O)CN(Cc3ccc(Cl)cc3)C(=O)[C@@]2(C)[C@H]1c1ccccc1	x	5.01µM*	x	0.0%	i	-24.6%	u	-3.9%	-1.0%	0.1%
Cc1ccc2nc3c(c(Nc4ccc5c(c4)OCCO5)c2c1)CCC3	12.9%[10 µM]	3.55µM*	-13.0%	-33.7%	u	-20.5%	u	u	u	78.3%
O=C(Nc1ccc(N2CCN(c3ncccc3C(F)(F)F)CC2)nc1)c1cccs1	39.7%[10 µM]	3.98µM*	17.3%[9.22 µM]	33.6µM*	u	-56.3%	u	u	u	79.4%
O=C(NC1CCCCC1)c1ccc(CSc2nc3cccnc3n2Cc2ccccc2)cc1	x	-16.4%	x	1.3%	u	-44.4%	x	x	x	x
CC/C=C\CC[C@H](OC(=O)c1ccc(Br)cc1)C1=CCCCC1=O	-5.9%[10 µM]	x	x	x	x	x	x	x	x	x
CC(C)c1ccc(CN2CCN(C(=O)CSc3nnnn3C3CC3)CC2)cc1	x	u	x	-33.7%	i	-35.3%	-22.1%	-21.6%	1.0%	7.8%
CC1=C(C(=O)N(C(C)C)C(C)C)CC(CC(=O)NC(c2ccccc2)c2ccccc2)C(=O)N1Cc1ccc(C(C)(C)C)cc1 (stereo unspecified)	x	17.8µM*	x	u	i	1.6%	9.2µM*	-27.2%	u	9.0%
O=C(c1cnn2cccnc12)N1CCOc2ccc(C(O)C(c3ccccc3)c3ccccc3)cc2C1 (stereo unspecified)	x	x	x	x	i	x	x	x	x	x
CC(=O)O[C@]1(C(C)=O)CC[C@H]2[C@@H]3C=C(Cl)C4=CC(=O)[C@@H]5C[C@H]5[C@]4(C)[C@@H]3CC[C@@]21C	x	x	x	-15.0%	x	x	x	x	x	x
CC(=O)Nc1ccc(N=Cc2c(O)c(C(=O)Nc3ccccc3)cc3ccccc23)cc1	16.5%[10 µM]	7.08µM*	u	x	i	-46.1%	-9.2%	11.6µM*	4.61µM*	54.7%
CCC1(OC(=O)CN(C)C)C(=O)OCc2c1cc1n(c2=O)Cc2cc3c(N)cccc3nc2-1 (stereo unspecified)	x	3.16µM*	x	u	u	3.4%	5.8µM*	1.84µM*	u	15.9%
O=S(Cc1ccc(Br)cc1)Cc1nnc(SCc2c(F)cccc2Cl)n1-c1ccccc1 (stereo unspecified)	x	u	u	-9.3%	i	-13.1%	11.6µM*	u	14.6µM*	40.3%
COc1ccc(C(=O)/C=C/C(=O)N(Cc2ccc(F)cc2)C(C(=O)NC2CCCCC2)c2ccncc2)c(O)c1 (stereo unspecified)	2.9%[10 µM]	10µM*	28.5%	-28.9%	u	1.7%	u	-18.2%	13µM*	35.1%
ICC[n+]1csc2ccccc21	x	16.6%	x	x	x	-16.8%	x	x	x	x
O=C(/C=C/c1cccc([N+](=O)[O-])c1)c1ccc([N+](=O)[O-])o1	x	1.26µM*	x	u	3.55µM*	4.47µM*	2.91µM*	8.2µM*	1.64µM*	u
CC(OC(=O)Cc1ccc(F)cc1)C(=O)NCc1ccc2c(c1)OCO2 (stereo unspecified)	x	u	x	-2.5%	i	-4.5%	-28.2%	2.2%	7.8%	5.6%
Clc1ccccc1-c1nnc2sc(-c3ccc4c(c3)OCO4)nn12	24.2%[1.9 µM]	-13.3%	-30.5%	0.0%	i	-22.1%	x	x	x	x
O=C1C=CC2(C=C1)O[C@H](Cc1ccccc1)[C@@H](Cc1ccccc1)O2	x	4.47µM*	x	u	2.99µM*	-120.0%	3.26µM*	6.51µM*	1.03µM*	u
NC(Cc1ccc(C(F)(F)F)cc1)c1csc(Nc2cnccn2)n1 (stereo unspecified)	x	7.08µM*	x	u	u	-67.9%	u	u	u	62.3%
O=C(c1cnn(C(=O)COc2ccc(Cl)cc2)c1)c1ccccc1O	34.8%[10 µM]	0.0%	-28.5%	7.2%	i	-31.6%	x	x	x	x
O=C(Nc1ccc([N+](=O)[O-])cc1)Nc1ccc(OC(F)F)c(Cl)c1	x	4.47µM*	11.2µM*	12.6µM*	x	12.6µM*	13µM*	5.8µM*	3.66µM*	u
O=C(COc1ccc(Cl)cc1Cl)NCCSc1ccc(Cl)cc1	-4.3%	15.8µM*	-15.3%	-21.0%	i	-17.5%	u	u	u	64.0%
O=C(Nc1ccc(S(=O)(=O)N2CCOCC2)cc1)c1ccc([N+](=O)[O-])s1	x	4.47µM*	x	-25.7%	i	-20.6%	1.64µM*	5.17µM*	-16.9%	29.1%
